# Dicer inh – human Dicer pre-microRNA cleavage inhibition | cat-ELCCA pre-miR-21 Dicer processing, chemiluminescence; stronger effect = higher value | z-score at 25 µM | hit rate 6% among 47,000; in the data active = z-score above about 3, passing the limit was not always enough;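 note: plate controls were vehicle for no effect and no enzyme for full effect; higher signal means more uncleaved substrate so more Dicer inhibition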
# * hit, by the source's call. Only a selection was taken, and hits are over-represented in it overall.
SMILES,Dicer inh
CC(=O)/C(N=Nc1cc(F)c(Br)cc1F)=C(\C)O,1.5
O=C1CSCC(=O)N1c1ccc(Cl)cn1,-3.1
CCc1c(O)nc2sc3cc(OC)ccc3n2c1=O,-0.15
O=C(O)CCCc1ccc2c(c1)OCCO2,0.16
CCOC(=O)c1ccc(Cl)cc1Nc1ccc([N+](=O)[O-])cc1C(=O)OCC,2.1
CCOc1nc(-c2ccccc2)ccc1-c1noc(-c2ccc(OC)cc2)n1,1
CCOC(=O)N(c1ccccc1)c1ccccc1,0.46
COc1cc(OC)c(OC)cc1Br,0.63
O=[N+]([O-])c1ccc(CSc2ncnc3c2ncn3[C@@H]2O[C@H](CO)[C@H](O)C2O)cc1 (some centres not stated),0.44
CCN1C(=O)C(O)(CC(=O)c2c(C)cc(C)cc2C)c2ccccc21 (configuration not stated),3.5*
CC(O)CNC(=O)C(=O)NCC1CCCO1 (configuration not stated),1.2
CCOC(=O)c1nnn2c1nc(Nc1cccc(OC)c1)c1ccccc12,0.49
Fc1ccc(C2NCCc3c2[nH]c2ccccc32)cc1 (configuration not stated),-1.1
c1ccc(CNc2nc3ccccc3n2CCN2CCCCC2)nc1,3.5*
COc1cc2c3c(c1OC)-c1cc(OC(C)=O)ccc1CC3N(C(C)=O)CC2 (configuration not stated),0.72
COC(=O)c1sc(N2C(=O)c3oc4ccccc4c(=O)c3C2c2cccc(O)c2)nc1C (configuration not stated),3.8*
Cn1c(CNC(=O)OC(C)(C)C)nnc1SCC(=O)c1ccc(Cl)cc1,-0.04
N#Cc1ccc(S(=O)(=O)N2CCc3sccc3C2c2ccc(OC(F)(F)F)cc2)cc1 (configuration not stated),-1.4
COc1ccc(NC2OC(=O)c3ccccc32)c(OC)c1 (configuration not stated),-0.94
Cc1c(OCc2cc(C(F)(F)F)cc(C(F)(F)F)c2)ccc2c1OC(C)(C)CC2=O,-0.45
CCCCC1(C)Cc2ccccc2C(=O)N1 (configuration not stated),1.4
COC(=O)C1=C(C)Nc2nnnn2C1c1cc(Br)ccc1OC (configuration not stated),-0.18
CCOC(=O)C1=C(C)Nc2nnnn2C1c1cc(Br)ccc1OC (configuration not stated),47*
COC(=O)c1cc(O)c(C(=O)OC)s1,-1
COc1ccc(S(=O)(=O)NCc2ccc3c(c2)OCO3)cc1OC,3.6*
SMILES,Dicer inh
O=C(Oc1cccc2cccnc12)c1ccc(Br)cc1,4.6*
CCNc1nc(-c2ccc(Cl)cc2)c(-c2ccc(C)cc2)s1,-2.2
N/C(=N\S(=O)(=O)c1cc(Cl)sc1Cl)c1ccc(Cl)cc1,1.4
CCCOc1ccc(C2C(C(=O)OC3CCCCC3)=C(C)NC3=C2C(=O)CCC3)cc1OC (configuration not stated),1.7
CCOc1ccccc1C(c1c(C)[nH][nH]c1=O)c1c(C)[nH][nH]c1=O,-6.8
COc1ccc(/C=C2\Cc3cc(OC)c(OC)c(OC)c3C2=O)c(OC)c1OC,3
CSc1ccc([N+](=O)[O-])cc1C(=O)/C=C/N(C)C,6.2*
Oc1cccc(Nc2nc(-c3cccs3)cs2)c1,-2.3
O=C(C1CC1)N1c2ccccc2Sc2ccccc21,1.2
COc1nc(NCC(C)C)nc(Oc2ccc(=O)[nH]n2)n1,-0.42
CCOC(=O)N1CCN(c2ncc3c(n2)CC(c2ccc(OC)c(OC)c2)CC3=O)CC1 (configuration not stated),3.5*
NS(=O)(=O)c1ccc(NC(=O)CCCC(=O)O)cc1,1.3
CC1=CCC2CC1C(c1ccccc1)OC2(C)C (configuration not stated),2
c1ccc(CNc2nc3ccccc3n2CCN2CCOCC2)nc1,5.4*
N#CCCN(CCc1ccccn1)C(=S)Nc1cccc(C(F)(F)F)c1,-0.92
COc1ccc(-c2nc(-c3ccccn3)no2)cc1OC,1.2
COc1ccc(N2CCCCC2)c([N+](=O)[O-])c1,-1.2
O=C(O)C1CC(=O)N(c2ccc(Oc3ccccc3)cc2)C1 (configuration not stated),1.6
Cc1[nH]n(-c2ccccc2)c(=S)c1C=NC(C)Cc1ccccc1 (configuration not stated),-5.8
CCCCCC(=O)Nc1ncc2c(n1)CC(c1ccc(C(C)(C)C)cc1)CC2=O (configuration not stated),2.7
CC(C)(C)OC(=O)N1CCCN(C(=S)Nc2ccccc2N2CCOCC2)CC1,-0.86
CCOC(=O)N1CCC(NS(=O)(=O)c2cccs2)CC1,-0.54
CCn1c2c(c(=O)[nH]c1=O)C(c1cccc(Cl)c1)C1=C(N2)c2ccccc2C1=O (configuration not stated),-0.43
Cn1c(NCCCO)nc2c1c(=O)[nH]c(=O)n2C,0.58
O=C(O)CCSc1nc2ccccc2n1Cc1ccccc1,1.4
SMILES,Dicer inh
O=S(=O)(Nc1ccccc1N1CCOCC1)c1ccc2c(c1)OCC2,7.6
C[C@@H](NCCc1ccc(O)cc1)[C@@H](O)c1ccc(O)cc1,9.7*
CCOC(=O)C1CCN(/C=C(\C#N)S(=O)(=O)c2ccccn2)CC1,9.1
CC1=C(C(=O)OCCc2ccccc2)C(c2ccc(F)c(F)c2)C2=C(CCCC2=O)N1 (configuration not stated),-0.12
COc1ccccc1-n1cnc2cc(NCc3ccncc3)ccc21,5.3*
O=C(Nc1ccc(Cl)cc1)n1nccc1-c1ccc([N+](=O)[O-])cc1Cl,2
CCCOC(=O)C1=C(C)NC2=C(C(=O)CCC2)C1c1ccc(O)c(OC)c1 (configuration not stated),-0.35
Cc1cccn2cc(-c3cccc(NS(=O)(=O)c4ccc(Br)cc4)c3)nc12,4.1*
COc1ccc(-c2cc3ccccc3n2CC(O)CNCC2CCCO2)cc1 (configuration not stated),-0.66
CCOc1ccc(/C(O)=C2\C(=O)C(=O)N(Cc3cccnc3)C2c2ccc(OC)c(OC)c2)cc1 (configuration not stated),0.31
Cn1c(/C=C/c2ccc3c(c2)OCO3)nc2ccccc2c1=O,6.2*
CN(C)Cc1c(O)ccc2c(=O)c(-c3cccc4ccccc34)c(C(F)(F)F)oc12,-0.85
CN(Cc1ccccc1)S(=O)(=O)Cc1ccccc1,0.64
Cn1c(=O)c2c(nc(N3CCCCC3)n2Cc2ccccc2F)n(C)c1=O,1.7
Cc1ccc(Br)cc1S(=O)(=O)Nc1ccccn1,0.67
CC(C#N)(Nc1ccccc1)c1ccncc1 (configuration not stated),3.4*
Cn1ccnc1C(O)c1ccccc1 (configuration not stated),1.3
Cc1ccc(N2C(=O)CC(=O)N(c3ccc(C)c(C)c3)C2=S)cc1C,0.05
CSc1n[nH]c(N)c1S(=O)(=O)C(C)C,-1.8
Nc1ccc(Cl)c(-c2nc3ccccc3[nH]2)c1,0.01
Cc1cc(NC(=S)NN)ccc1Br,4.1*
c1ccc2c(-c3csc(-c4ccc(-c5ccno5)s4)n3)csc2c1,-1.4
COC(=O)c1ccc(N2CCc3cc4ccc(C)cc4nc32)cc1,3*
CC(C)CC(C)(SCC(=O)O)SCC(=O)O,-0.5
N#CC(=C1SCCS1)S(=O)(=O)Cc1ccco1,-0.54
COC(=O)c1sc(N2CCCCC2)c(C#N)c1N,29*
O=C(O)c1cccnc1C(=O)N1CCc2c([nH]c3ccccc23)C1C(F)(F)F (configuration not stated),0.23
c1ccc2cc3[nH]c(CN4CCOCC4)nc3cc2c1,-0.55

# Compound activity (PubChem)
